Screening results (PubChem)
Rows were chosen to be rich in hits. Some 10% of all compounds tested hit in one or more screens of this group.
L3MBTL1 inh – qHTS Assay for the Inhibitors of L3MBTL1. 230,000 compounds, 0.66% hits. AlphaScreen L3MBTL1–H3K9me1 peptide binding. AID 485360, 2010. Potency, µM (top dose mostly 57.1 µM), for the others: at the highest dose activity, negative = inhibition, most hits filed as inhibitors. Lethal(3)malignant brain tumor-like protein 1 (Homo sapiens), Q9Y468; also: % is scaled to controls: 0 for no effect and ±100 for the full control effect; nearly all actives have a fitted effect of over 60% in size
Target sequence (Q9Y468 whole entry, looked up): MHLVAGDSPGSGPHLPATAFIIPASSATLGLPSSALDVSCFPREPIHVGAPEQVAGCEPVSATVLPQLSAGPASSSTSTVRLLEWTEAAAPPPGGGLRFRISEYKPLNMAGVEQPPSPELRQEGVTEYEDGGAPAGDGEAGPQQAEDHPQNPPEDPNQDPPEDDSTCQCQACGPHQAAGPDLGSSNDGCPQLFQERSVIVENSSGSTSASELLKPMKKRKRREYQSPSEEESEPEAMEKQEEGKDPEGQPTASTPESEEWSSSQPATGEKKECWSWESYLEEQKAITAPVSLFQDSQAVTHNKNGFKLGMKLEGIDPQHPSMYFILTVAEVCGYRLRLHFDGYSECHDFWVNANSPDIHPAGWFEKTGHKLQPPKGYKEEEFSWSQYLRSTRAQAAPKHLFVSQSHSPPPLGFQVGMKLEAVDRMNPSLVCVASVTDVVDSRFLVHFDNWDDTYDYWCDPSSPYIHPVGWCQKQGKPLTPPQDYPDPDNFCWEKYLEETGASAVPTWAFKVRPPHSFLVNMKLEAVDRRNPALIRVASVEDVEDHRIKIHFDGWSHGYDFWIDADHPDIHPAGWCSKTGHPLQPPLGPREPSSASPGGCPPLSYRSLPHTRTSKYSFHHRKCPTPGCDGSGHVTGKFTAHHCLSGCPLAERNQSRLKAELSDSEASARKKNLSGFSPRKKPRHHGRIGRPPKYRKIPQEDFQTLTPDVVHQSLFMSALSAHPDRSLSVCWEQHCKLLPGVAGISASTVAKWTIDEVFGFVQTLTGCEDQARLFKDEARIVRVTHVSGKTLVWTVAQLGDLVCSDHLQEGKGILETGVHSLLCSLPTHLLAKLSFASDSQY
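Displacement of a biotinylated histone H3(1-15) peptide monomethylated at Lys9 (75 nM) from L3MBTL1 (50 nM) was measured by AlphaScreen after a 30 min room-temperature compound incubation; cefsulodin titration served as intraplate control.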
G9a inh – qHTS Assay for Inhibitors of Histone Lysine Methyltransferase G9a. Histone-lysine N-methyltransferase EHMT2 (Homo sapiens), Q96KQ7. G9a H3K9 monomethylation, AlphaScreen, 2 h. Potency, µM (doses to about 102 µM), without a hit: at the highest dose activity, negative = inhibition, hits mostly inhibitors. 350,000 compounds, 8.8% hits. AID 504332, 2011; also: % is scaled to controls: 0 for no effect and ±100 for the full control effect; nearly all actives have a fitted effect of over 75% in size
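Enzyme 20 nM + cpd, 15 min RT; add b-H3K9 pep 500 nM / SAM 20 uM; 2 h RT; anti-H3K9me1 Ab 0.5 ug/mL + SA donor / anti-rabbit acceptor beads 20 ug/mL each, 10 min; AlphaScreen read.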
JMJD2A Tudor inh – qHTS Assay for Inhibitors of JMJD2A-Tudor Domain | AID 504339, 2011 | Potency, µM (doses to about 114 µM), for the others: at the highest dose activity change, negative = inhibition, hits mostly inhibitors | Lysine-specific demethylase 4A (Homo sapiens), O75164 | 390,000 compounds, 4.4% hits | AlphaScreen JMJD2A-Tudor / H3K4me3 peptide binding; also: % is scaled to controls: 0 for no effect and ±100 for the full control effect; nearly all actives have a fitted effect of over 50% in size
GLS inhibitor – qHTS for Inhibitors of Glutaminase (GLS); AID 624170, 2012; 410,000 compounds, 0.21% hits; GLS enzymatic activity, qHTS titration; Potency, µM (doses to about 45.5 µM), without a hit: top-dose activity change, negative = inhibition, usual class: inhibitors; also: % is scaled to controls: 0 for no effect and ±100 for the full control effect
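Two-point fluorescence kinetic (t0, 30 min RT) for hKGA; glutamate detected via glutamate oxidase–HRP–Amplex Red. Substrate: 1 mM L-glutamine solution; buffer 45 mM KH2PO4, pH 8.2.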
HP1b binding inh – HTS for Inhibitors of HP1-beta Chromodomain Interactions with Methylated Histone Tails; 390,000 compounds, 0.56% hits; AlphaScreen HP1-beta / biotin-H3K9me3 peptide binding; Potency, µM (top dose mostly 114 µM), without a hit: top-dose activity change, negative = inhibition, hits mostly inhibitors; Chromobox protein homolog 1 (Homo sapiens), P83916; also: nearly all actives have a fitted effect of over 70% in size
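AlphaScreen: HP1-beta (50 nM) preformed 30 min with biotin-H3(1-18)K9me3 peptide (50 nM) in PBS pH 7.4, 0.01% Tween-20. Compound added for 30 min at RT, then streptavidin donor/nickel chelate acceptor beads (10 ug/mL) for 30 min.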
BAZ2B block – qHTS Assay for Inhibitors of BAZ2B; Potency, µM (series often up to 114 µM), without a hit: at the highest dose activity change, negative = inhibition, most hits filed as inhibitors; AlphaScreen BAZ2B-H3K14Ac peptide displacement; AID 504333, 2011; 360,000 compounds, 4.4% hits; also: % is scaled to controls: 0 for no effect and ±100 for the full control effect; nearly all actives have a fitted effect of over 60% in size
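Compounds, titrated to a top concentration of 110 uM, were incubated 30 min at room temperature with preformed BAZ2B/acetyl-K14 H3 peptide complex (50 nM each). Proximity signal was measured by AlphaScreen after 20 min with beads.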
Numbers without * were called inactive; ? = inconclusive; . = no result given; ! = not confirmed by another sample; [ ] = another dose, or the depositor's remark. Calls follow the shape of the dose curve; as a rule, active = well fitted curve in the direction sought with a large enough effect; inconclusive = small, poorly fitted or top-dose-only effect, or another doubt; inactive = no such curve, though single readings can be large; an effect the other way counts as inactive or inconclusive. Potency is read from the fitted curve at half-maximal effect.

SMILES	L3MBTL1 inh	G9a inh	JMJD2A Tudor inh	GLS inhibitor	HP1b binding inh	BAZ2B block
COc1ccc(O)c(C(=O)c2cnn(-c3ccccc3)c2)c1	.	4.47µM*	-31.7%	13.8%	-14.7%	-27.1%
Cn1c(=O)c2[nH]c(SCCN3CCOCC3)nc2n(C)c1=S	.	.	15.8µM*	5.7%	5.3%[57 µM]	.
O=[N+]([O-])c1cccc(-c2ccc(C(=S)N3CCN(c4ccccc4)CC3)o2)c1	-3.2%	3.55µM*	?	-6.7%	?	?
Cc1ccc(C(=O)c2cn(CC(=O)NCc3ccccc3Cl)c3nc(C)ccc3c2=O)cc1	.	-24.9%[59 µM]	-8.1%	0.4%	30.2%	10.1%[57.1 µM]
O=C(Cn1cnc([N+](=O)[O-])n1)c1ccc(O)c(O)c1	.	8.91µM*	?	-6.3%	17.7%	79.4µM*
O=C(N/N=C/c1ccc[nH]1)c1cc2ccccc2cc1O	.	79.4µM*	?	12.8%	-1.8%	39.8µM*
O=C(NCCc1ccccc1)c1cc2sccc2n1Cc1ccc(F)cc1	.	1.2%[59 µM]	-9.9%	-4.3%	26.3%	-1.1%
CCn1c(SCC(=O)Nc2cccc(Cl)c2)nnc1-c1nonc1NC(C)=O	.	7.4%[59 µM]	-1.3%	-15.7%	53.6%	2.1%
NC(Cc1cccc(-c2ccccc2CP(=O)(O)O)c1)C(=O)O (stereo not given)	.	9.47µM*!	.	.	.	.
Cc1c(C(=O)O)nn(-c2ccccc2)c(=O)c1C#N	0.3%	?	-18.3%	0.5%	16.4%	9.0%
CCn1c2ccccc2c2cc(CN3CCN(Cc4ccccc4C)CC3)ccc21	.	1.78µM*	5.62µM*	-0.4%	?	56.2µM*
COCCNc1cc(N2CCN(C3CCCCC3)CC2)c2noc3c2c1C(=O)c1ccccc1-3	.	?	50.1µM*	?	?	?
CCc1nn(-c2ccccc2)c2nc(-c3cccc(OC)c3)c3cc(OC)c(OC)cc3c12	.	11.4%[59 µM]	-15.4%	0.3%	-7.7%	3.1%
COc1cccc(N2CCN(Cc3ccco3)CC2)c1	-4.3%	.	8.91µM*	-14.7%	?	?
CC(=O)c1ccc(NC(=O)Cn2cc(S(=O)(=O)Cc3ccccc3Cl)c3ccccc32)cc1	.	-25.6%[59 µM]	-23.1%	-10.4%	14.6%	-5.5%
Cc1nn(-c2cc(N3CCCCC3)ccc2[N+](=O)[O-])c(=O)c2ccccc12	-14.0%	?	?	-0.7%	-5.3%	-17.8%
COc1ccc(S(=O)(=O)N2CCN(CC(=O)Nc3ccc(Cl)c(C(F)(F)F)c3)CC2)cc1	.	-9.1%[59 µM]	-16.6%	-10.3%	1.9%	-1.5%
Cc1ccc(NC2=NCC(=O)N2Cc2ccc3c(c2)OCO3)c(C)c1	7.0%	-13.3%[59 µM]	-21.7%	33.8%	45.0%	-23.7%
CCOC(=O)c1c(C)n(CCNC(C)=O)c2ccc(O)cc12	.	-3.4%	-13.8%	-26.5%	15.7%	-2.3%
CC(C)(C)c1ccc(OCC(=O)NC(Cc2c[nH]c3ccccc23)C(=O)O)cc1 (stereo not given)	.	?	-29.8%	18.4%	28.1%	?
Cc1ccc(C)c(NC(=O)CN2C(=O)c3cccc4cccc2c34)c1	.	-4.3%[59 µM]	-8.2%	1.6%	9.3%	-27.0%
Cc1nc(C(=O)N(C)C)nn1-c1ccc(Cl)cc1Cl	11.6%	-36.1%	-12.6%	0.8%	3.4%	8.2%
CCn1c(SCC(=O)NC(=O)NC(C)(C)C)nc2ccccc21	.	-5.0%	11.2µM*	-25.0%	?	-3.8%
Cc1ccccc1CCNC(=O)C1CCCN(c2cnccn2)C1 (stereo not given)	.	-10.0%	-25.0%	-4.9%	19.8%	-14.0%
Cc1cn(C2OC(COC(=O)c3ccccc3)C(O)C2Cl)c(=O)[nH]c1=O (stereo not given)	5.2%	50.1µM*	-4.9%	-10.1%	52.6%	-12.7%
SMILES	L3MBTL1 inh	G9a inh	JMJD2A Tudor inh	GLS inhibitor	HP1b binding inh	BAZ2B block
Cc1ccc(Nc2ncnc3c2cnn3-c2ccccc2)c(C)c1	.	0.3%[59 µM]	-19.6%	-7.3%	23.7%	-1.0%
Cc1cc(C)c(NC(=O)CCn2c(=O)c3cccn3c3ccccc32)c(C)c1	.	-10.0%[59 µM]	-25.7%	-6.1%	-3.8%	-35.6%
Cc1ccc(Nc2nc(C)nc(N)c2S(=O)(=O)c2ccccc2)cc1	.	7.7%[59 µM]	-15.7%	-9.8%	3.4%	-18.0%
CCN(CC)c1ccc(NC(=O)COC(=O)CCc2cc(OC)c(OC)c(OC)c2)cc1	.	.	.	42.2%	.	.
COc1cc(-c2nnc(NC(=O)c3ccc(S(=O)(=O)N4CCOCC4)cc3)o2)cc(OC)c1OC	8.0%	-42.3%	.	.	.	5.9%
COc1cc(C2SC[C@H]3C(=O)N(c4ccccc4)C(=O)N23)cc(OC)c1OC (stereo not given in full)	.	-0.6%[59 µM]	-12.9%	0.8%	31.6%	-3.9%
COc1ccc(N2CCN(c3nc4ccc(C)cc4n4nnnc34)CC2)cc1	.	-7.0%[59 µM]	-9.7%	6.4%	31.0%	-5.8%
Cc1cc2ccccn2c1C(=O)c1cccc([N+](=O)[O-])c1	.	39.8µM*	-18.1%	-3.4%	?	?
c1ccc2c(c1)[nH]c1nc(SCCN3CCOCC3)nnc12	0.7%	3.55µM*	79.4µM*	7.2%	18.0%	5.6%
CCN(CC)C(=O)c1[nH]cnc1C(=O)Nc1ccc(Cl)cc1	-3.5%	-2.9%[0.501 µM]	-32.9%	2.1%	36.8%	50.1µM*
CCOc1ccc(Nc2oc(/C=C/c3cc(OC)c(OC)c(OC)c3)nc2C#N)cc1	.	3.5%[59 µM]	-11.3%	7.3%	30.5%	-24.2%
COc1ccccc1CNC(=O)C1CCN(S(=O)(=O)c2ccc3c(c2)CCCN3C(C)=O)CC1	.	5.0%[59 µM]	-3.2%	-10.1%	27.7%[57 µM]	4.4%
C=CCn1c(C)cc(-c2csc(N)n2)c1C	.	?	39.8µM*	25.2%	?	50.1µM*
O=C1N[C@@H](Cc2ccccc2)C(=O)N2CCCC12 (stereo not given in full)	3.0%	24.7%[135 µM]	-23.0%	3.1%	7.3%	.
Cc1nc(C)c(-c2csc(NCc3ccccc3)n2)s1	?	50.1µM*	?	0.8%	?	50.1µM*
Cc1ccc(C)c(NC(=O)Cn2c(=O)oc3cc(S(=O)(=O)NCc4ccccc4)ccc32)c1	.	-1.3%[59 µM]	-26.9%	-0.9%	13.8%	-15.3%
